Data on 29 molecules can be found in PubChem BioAssay.

The structures appear in SMILES notation.

A short description of the assay: small-molecule microarray binders of probe aCHRDL2, primary screen, biochemical, biotinylated probe, 635/667 nm fluorescence (AID 1100). The settings on record: higher = more signal.
As for `CO[C@H]1COC(=O)CC=C[C@H](C)[C@@H](OC)COC(=O)[C@@H](C)NC(=O)CC=C[C@@H]1C`, the composite z-score was -1.17.

`CCOC(=O)[C@H](Cc1ccccc1)NC(=O)OC1CC(CCC2CC(CC)=NO2)OC2(CCCC(COC(=O)NCCC(C)C)O2)C1` (some centres undefined) showed a composite z-score of -0.264.

Take `CC(C)CON=C1C[C@@H](O)[C@@H](O)[C@@H]2[C@@H]3C(=O)N(c4ccc(F)cc4F)C(=O)[C@@H]3CC[C@H]12`: the composite z-score is -0.509.

`CC(C)(C)N1C(=O)[C@H]2[C@H]3[C@H](O)[C@H](O)CC(=NO[C@@H]4O[C@H](CO)[C@@H](O)[C@H](O)[C@H]4O)[C@H]3CC[C@H]2C1=O` returned a composite z-score of -0.38.

`COC(=O)C=CCCc1coc(C=CCNC(=O)OC)n1` came in with a composite z-score of -0.388.

Regarding `Cc1ccc(S(=O)(=O)OC[C@H]2CN3[C@H](c4ccc(Br)cc4)[C@@H](C)CC[C@H]3C(=O)O2)cc1`, the composite z-score was -0.207.

`CO[C@@H]1COC(=O)[C@@H](C)NC(=O)CC=C[C@@H](C)[C@H](NS(=O)(=O)c2ccc(C)cc2)COC(=O)[C@H](C)NC(=O)CC=C[C@H]1C`: the composite z-score was -1.22.

`COC(=O)[C@H](C)NC(=O)CCC1CC(OC(=O)NCc2ccc3c(c2)OCO3)CC2(CCCC(COC(=O)NCC3CCCCC3)O2)O1` (some centres undefined) had a composite z-score of -0.647.

Turning to `C#CCCCON=C1C[C@@H](O)[C@@H](O)[C@@H]2[C@@H]3C(=O)N(C(C)(C)C)C(=O)[C@@H]3CC[C@H]12`, the composite z-score was determined as 1.24.

In turn, `CCOC(=O)NN=C1C[C@@H](O)[C@@H](O)[C@@H]2[C@@H]3C(=O)N(C(C)(C)C)C(=O)[C@@H]3CC[C@H]12` gave a composite z-score of -0.398.

In turn, `C[C@H]1COC(=O)[C@@H]2CCCN2C(=O)[C@@H](C)COC(=O)[C@H](Cc2ccccc2)NC1=O` gave a composite z-score of -0.647.

Take `CCOC(=O)NN=C1C[C@@H](O)[C@@H](O)[C@@H]2[C@@H]3C(=O)N(c4cccc(Oc5ccccc5)c4)C(=O)[C@@H]3CC[C@H]12`: the composite z-score is -0.566.

`CCOC(=O)C1=NO[C@@]2(C=C(Br)C3(OCCCO3)[C@H]3O[C@H]32)C1` came in with a composite z-score of 0.521.

Take `CO[C@@H]1COC(=O)[C@H](CCSC)NC(=O)CC=C[C@@H](C)COC(=O)CCC[C@H]1C`: the composite z-score was -1.25.

`CCOC(=O)[C@H](Cc1ccccc1)NC(=O)CCC1CC(OC(=O)NCc2cccc3ccccc23)CC2(CCCC(COC(=O)NCCC(C)C)O2)O1` (some centres undefined) had a composite z-score of -0.206.

On to `CC[C@@H](c1ccccc1)n1c(=O)n2n(c1=O)[C@H]1[C@H](O)[C@@H]3O[C@@H]3C(=O)[C@H]1CC2`, for which the composite z-score was -0.717.

In turn, `CCc1cc2c(nc1CC)CCN(CCC(C)=NO[C@H](C)c1cn([C@H](CO)Cc3ccccc3)nn1)C2` gave a composite z-score of -0.0059.

For the molecule `CCOC(=O)[C@H](CC(C)C)NC(=O)CCC1CC(OC(=O)NCc2ccc3c(c2)OCO3)CC2(CCCC(COC(=O)NCC(c3ccccc3)c3ccccc3)O2)O1` (some centres undefined), the composite z-score is -0.491.

Molecule `CCOC(=O)CCN1C(=O)[C@H]2[C@H]3[C@H](O)[C@H](O)CC(=NOCC(C)C)[C@H]3CC[C@H]2C1=O` came in with a composite z-score of 0.782.

Turning to `O=C1[C@H]2[C@H]3[C@H](O)[C@H](O)CC(=NOCc4ccccc4)[C@@H]3CC[C@H]2C(=O)N1C[C@@H]1CCCO1`, the composite z-score is -0.21.

Molecule `CCOC(=O)[C@H](CC(C)C)NC(=O)CCC1CC(OC(=O)NCc2cccc3ccccc23)CC2(CCCC(COC(=O)NCC3CCCCC3)O2)O1` (some centres undefined) displayed a composite z-score of -0.369.

Take `CC(C)=CCCC(C)=CCON=C1C[C@@H](O)[C@@H](O)[C@@H]2[C@@H]3C(=O)N(c4cccc(Oc5ccccc5)c4)C(=O)[C@@H]3CC[C@@H]12`: the composite z-score is -0.209.

`O=C1[C@H]2[C@H]3[C@H](O)[C@H](O)CC(=NOC[C@@H](O)COCc4ccco4)[C@H]3CC[C@H]2C(=O)N1c1ccc(F)cc1F` registered a composite z-score of -0.901.

The molecule `COc1ccc(O[C@@H]2[C@H](O)CO[C@H]2C=Cc2ccccc2)cc1` came in with a composite z-score of -0.379.

In turn, `COC(=O)[C@@H]1CC[C@H](C)[C@@H](c2ccc(C)cc2)N1C(=O)c1ccc(C=NO[C@@H]2O[C@H](COC(C)=O)[C@@H](OC(C)=O)[C@H](OC(C)=O)[C@H]2OC(C)=O)cc1` registered a composite z-score of -0.393.

`CO[C@H]1COC(=O)[C@H](C)NC(=O)[C@@H](C)COC(=O)[C@H]2CCCN2C(=O)CC=C[C@H]1C`: the composite z-score is -0.823.

In turn, `CC(C)=CCCC(C)=CCON=C1C[C@@H](O)[C@@H](O)[C@@H]2[C@@H]3C(=O)N(c4ccc(F)cc4F)C(=O)[C@@H]3CC[C@H]12` yielded a composite z-score of -0.428.

`COc1cc(O)c(C(=O)C=Cc2ccc3c(c2)OCO3)c(OC)c1` yielded a composite z-score of -0.379.

In the case of `COc1ccc(O[C@H]2C=C[C@@H](c3ccccc3)O[C@@H]2CON=C2[C@H]3CCn4c(=O)n(-c5ccccc5)c(=O)n4[C@H]3[C@H](O)[C@@H]3O[C@H]23)cc1`, the composite z-score was -0.224.
